Data on five compounds can be found in PubChem BioAssay.

The structures appear in SMILES notation. The source made the active and inactive calls.

Assay [1] can be described thus: small molecules captured by biotinylated probe aFSTL3 – biochemical, small-molecule microarray, fluorescence 635/667, stem cell growth factor project, primary screen (AID 1064).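 Further: measures binding of the biotinylated anti-FSTL3 antibody to printed compounds.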 Conditions: higher = more signal.
The nature of assay [2]: binders from COS7 lysate, DM2A8 probe, primary screen, torsin A project, cell lysate, small-molecule microarray, fluorescence 635/667 (AID 1065). Conditions: higher = more signal, COS7 lysate expressing mutant human TOR1A.
Assay [3] in a line: small molecules captured by biotinylated probe aFGF2 – biochemical, small-molecule microarray, fluorescence 635/667, stem cell growth factor project, primary screen (AID 1067).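 Further: measures binding of biotinylated aFGF2 protein to printed compounds on slides; z-score merges feature fluorescence and signal-to-noise across triplicate slides.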 Conditions: higher = more signal.
A short description of assay [4]: small molecules captured by biotinylated probe aFGF10 – biochemical, small-molecule microarray, fluorescence 635/667, stem cell growth factor project, primary screen (AID 1071).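 Further: score merges 667 nm spot intensity and signal to noise from triplicate slides.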 Conditions: higher = more signal.
Assay [5] deals with Neurogenic locus notch homolog protein 2 (Homo sapiens) (UniProt Q04721). The assay can be described thus: small molecules binding Notch2 protein – biochemical, small-molecule microarray, 635 nm fluorescence, stem cell growth factors, primary screen (AID 1073). Conditions: higher = more signal.
Assay [6] has as its target Pro-neuregulin-1, membrane-bound isoform (Homo sapiens) (UniProt Q02297). The assay can be described thus: small molecules binding neuregulin-1 protein – biochemical, small-molecule microarray, fluorescence 635/667, psychiatric disease protein project, primary screen (AID 1075).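 Further: score combines 667 nm spot fluorescence with signal to noise.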 Conditions: NRG1 binding, 635 nm fluorescence, higher = more signal.
The subject of assay [7] is Neuregulin-1 EGF-like domain. As to the kind of experiment: small molecules binding NRG1 EGF domain – biochemical, small-molecule microarray, 635 nm fluorescence, primary screen (AID 1081).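 Further: binding of the protein to compounds printed on small-molecule microarray slides.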 Conditions: higher = more signal.
A short description of assay [8]: FRG1 expression reporter modulators in myotubes – cell-based, C2C12 myotubes, firefly/Renilla luciferase, luminescence, FRG1 inhibition for FSHD, primary screen (AID 1084). Conditions: FRG1 promoter luciferase, higher = more signal, called active from +8 up or from −8 down.
Assay [9] can be described thus: small molecules captured by biotinylated probe aFST – biochemical, small-molecule microarray, fluorescence 635/667, stem cell growth factor project, primary screen (AID 1086).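 Further: score merges 667 nm fluorescence with signal-to-noise of each printed compound spot.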 Conditions: higher = more signal.
The nature of assay [10]: binders of probe aHhip on microarray, primary screen, stem cell growth factor project, biochemical, small-molecule microarray, fluorescence 635/667 (AID 1087).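 Further: score merges spot fluorescence at 667nm with spot signal to noise ratio.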 Conditions: higher = more signal.
For assay [11], the system named is PRMT1 (protein arginine N-methyltransferase 1). As to the kind of experiment: small molecules binding arginine methyltransferase PRMT1 – biochemical, small-molecule microarray, 635 nm fluorescence, primary screen (AID 1088).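 Further: binding of Prmt1 protein to compounds spotted on small-molecule microarray slides.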 Conditions: higher = more signal.
A short description of assay [12]: growth effects on S. cerevisiae YJM789 – YJM789 clinical isolate, OD600, 24 h, basal, primary screen (AID 1089).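 Further: growth of clinical yeast isolate S. cerevisiae YJM 789 seeded 1000 cells per well; test concentration not given here.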 Conditions: higher = more signal, called active from +8 up or from −8 down.
Assay [13] is described as follows: S. pombe growth modifiers, basal conditions – strain 972, OD600, 24 h, no modulator, primary screen (AID 1090).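 Further: basal condition with compound alone and no growth modifier present; test concentration not given here.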 Conditions: S. pombe 972 growth, higher = more signal, called active from +8 up or from −8 down.
Assay [14] can be described thus: budding yeast growth modifiers under rapamycin – strain BY4716, OD600, 96 h, primary screen (AID 1091). Further: test concentration not given here. Conditions: S. cerevisiae BY4716 + rapamycin, higher = more signal, called active from +8 up or from −8 down.
The target in assay [15] is Torsin-1A-interacting protein 2 (Homo sapiens) (UniProt Q8NFQ8). The assay can be described thus: small molecules binding lysate-expressed LULL1 – cell lysate, human LULL1 lysate, 635/667 nm fluorescence, primary screen (AID 1092).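 Further: probe is lysate of COS7 cells overexpressing human LULL1; score merges per-feature 667 nm fluorescence with signal-to-noise.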 Conditions: small-molecule microarray, hLULL1 lysate binding, 635 nm fluorescence; higher = more signal.
The nature of assay [16]: optical density change of DRC41 E. coli – strain DRC41, OD650, 24 h, E. coli filamentation project, primary screen (AID 1093).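 Further: MC1000 strain lacking acrAB efflux and sulA so SOS filamentation is blocked; test concentration not given here.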 Conditions: E. coli DRC41 growth, higher = more signal, called active from +8 up or from −8 down.
A short description of assay [17]: probe aLefty2 binding to arrayed compounds – biochemical, biotinylated probe, 635/667 nm fluorescence, primary screen (AID 1094).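 Further: score merges spot fluorescence near 667 nm with spot signal-to-noise ratio.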 Conditions: small-molecule microarray, higher = more signal.
The test system of assay [18] is Noggin (protein binding on small-molecule microarray). As to the kind of experiment: small molecules binding Noggin protein – biochemical, 635/667 nm fluorescence, primary screen (AID 1095).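 Further: score merges 667 nm feature fluorescence with signal to noise over triplicate slides.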 Conditions: 635 nm fluorescence, higher = more signal.
Assay [19] has as its target Neurogenic locus notch homolog protein 3 (Homo sapiens) (UniProt Q9UM47). As to the kind of experiment: small molecules binding NOTCH3 protein – biochemical, 635/667 nm fluorescence, primary screen (AID 1096). Conditions: small-molecule microarray, 635 nm fluorescence, higher = more signal.
The nature of assay [20]: probe aEGFR binding to arrayed compounds – biochemical, biotinylated probe, 635/667 nm fluorescence, primary screen (AID 1097).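 Further: probe is a biotinylated anti-EGFR antibody binding compounds printed on slides; score combines fluorescence near 667 nm and signal to noise of each spot.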 Conditions: small-molecule microarray, higher = more signal.

Neurogenic locus notch homolog protein 3 (Homo sapiens), sequence (Q9UM47 whole entry, looked up): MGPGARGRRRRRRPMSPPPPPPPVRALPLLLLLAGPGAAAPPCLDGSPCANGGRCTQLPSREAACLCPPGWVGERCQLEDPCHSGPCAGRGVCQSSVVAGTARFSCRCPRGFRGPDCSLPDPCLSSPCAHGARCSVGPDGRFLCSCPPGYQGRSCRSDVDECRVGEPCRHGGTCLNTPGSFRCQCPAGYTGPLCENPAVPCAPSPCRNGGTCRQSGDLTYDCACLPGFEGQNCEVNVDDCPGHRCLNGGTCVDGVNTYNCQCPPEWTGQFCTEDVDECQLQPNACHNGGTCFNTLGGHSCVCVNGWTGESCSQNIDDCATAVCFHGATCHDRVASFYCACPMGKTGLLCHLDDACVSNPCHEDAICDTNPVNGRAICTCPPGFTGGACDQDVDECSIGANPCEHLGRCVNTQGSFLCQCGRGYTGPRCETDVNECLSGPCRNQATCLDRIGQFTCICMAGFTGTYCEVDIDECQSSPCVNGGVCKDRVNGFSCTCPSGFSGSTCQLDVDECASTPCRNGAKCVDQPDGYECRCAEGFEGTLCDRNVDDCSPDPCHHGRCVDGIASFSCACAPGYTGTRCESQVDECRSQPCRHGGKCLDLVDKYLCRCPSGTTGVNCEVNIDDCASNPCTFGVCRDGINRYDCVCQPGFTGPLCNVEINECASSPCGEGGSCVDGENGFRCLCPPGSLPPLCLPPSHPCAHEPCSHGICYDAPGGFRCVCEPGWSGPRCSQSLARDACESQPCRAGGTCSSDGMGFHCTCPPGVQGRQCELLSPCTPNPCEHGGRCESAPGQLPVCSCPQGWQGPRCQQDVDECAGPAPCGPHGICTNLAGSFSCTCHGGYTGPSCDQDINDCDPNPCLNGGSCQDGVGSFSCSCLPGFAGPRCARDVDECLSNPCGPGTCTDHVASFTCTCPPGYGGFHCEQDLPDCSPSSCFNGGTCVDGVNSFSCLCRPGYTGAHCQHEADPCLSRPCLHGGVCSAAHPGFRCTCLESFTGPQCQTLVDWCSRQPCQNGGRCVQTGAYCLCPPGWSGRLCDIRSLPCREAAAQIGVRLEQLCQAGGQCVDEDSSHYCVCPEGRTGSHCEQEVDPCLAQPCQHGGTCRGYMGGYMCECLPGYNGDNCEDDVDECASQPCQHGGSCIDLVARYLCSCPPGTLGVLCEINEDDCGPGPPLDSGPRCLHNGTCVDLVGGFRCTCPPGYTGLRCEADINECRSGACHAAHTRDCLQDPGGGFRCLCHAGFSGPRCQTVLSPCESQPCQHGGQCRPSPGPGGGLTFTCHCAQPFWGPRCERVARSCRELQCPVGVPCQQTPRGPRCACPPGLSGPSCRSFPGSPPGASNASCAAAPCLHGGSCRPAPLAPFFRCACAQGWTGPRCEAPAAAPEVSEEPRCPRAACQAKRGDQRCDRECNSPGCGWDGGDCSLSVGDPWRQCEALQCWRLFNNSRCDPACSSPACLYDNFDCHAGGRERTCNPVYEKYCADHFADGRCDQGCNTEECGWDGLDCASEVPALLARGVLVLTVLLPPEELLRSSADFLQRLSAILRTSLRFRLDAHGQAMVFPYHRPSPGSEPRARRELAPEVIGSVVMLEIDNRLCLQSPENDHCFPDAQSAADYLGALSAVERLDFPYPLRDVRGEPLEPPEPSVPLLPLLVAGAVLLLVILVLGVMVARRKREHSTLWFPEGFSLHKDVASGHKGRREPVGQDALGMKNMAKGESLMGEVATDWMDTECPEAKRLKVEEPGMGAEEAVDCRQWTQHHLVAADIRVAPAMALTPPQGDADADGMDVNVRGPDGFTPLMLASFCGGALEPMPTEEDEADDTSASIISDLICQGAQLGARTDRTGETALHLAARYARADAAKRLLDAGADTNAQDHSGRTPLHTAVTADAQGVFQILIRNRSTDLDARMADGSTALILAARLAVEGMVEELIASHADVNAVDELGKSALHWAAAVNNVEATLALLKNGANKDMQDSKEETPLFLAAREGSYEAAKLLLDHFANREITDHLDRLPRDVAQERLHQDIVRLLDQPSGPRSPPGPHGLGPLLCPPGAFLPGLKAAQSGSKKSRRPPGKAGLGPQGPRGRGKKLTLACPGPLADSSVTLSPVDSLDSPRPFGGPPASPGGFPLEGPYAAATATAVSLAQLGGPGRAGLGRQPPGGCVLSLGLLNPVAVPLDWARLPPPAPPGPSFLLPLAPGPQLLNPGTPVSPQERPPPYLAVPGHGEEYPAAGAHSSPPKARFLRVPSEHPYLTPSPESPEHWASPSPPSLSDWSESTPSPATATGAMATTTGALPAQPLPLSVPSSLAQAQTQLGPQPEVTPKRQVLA
Pro-neuregulin-1, membrane-bound isoform (Homo sapiens), sequence (Q02297 whole entry, looked up, the tested form may be a part, canonical isoform): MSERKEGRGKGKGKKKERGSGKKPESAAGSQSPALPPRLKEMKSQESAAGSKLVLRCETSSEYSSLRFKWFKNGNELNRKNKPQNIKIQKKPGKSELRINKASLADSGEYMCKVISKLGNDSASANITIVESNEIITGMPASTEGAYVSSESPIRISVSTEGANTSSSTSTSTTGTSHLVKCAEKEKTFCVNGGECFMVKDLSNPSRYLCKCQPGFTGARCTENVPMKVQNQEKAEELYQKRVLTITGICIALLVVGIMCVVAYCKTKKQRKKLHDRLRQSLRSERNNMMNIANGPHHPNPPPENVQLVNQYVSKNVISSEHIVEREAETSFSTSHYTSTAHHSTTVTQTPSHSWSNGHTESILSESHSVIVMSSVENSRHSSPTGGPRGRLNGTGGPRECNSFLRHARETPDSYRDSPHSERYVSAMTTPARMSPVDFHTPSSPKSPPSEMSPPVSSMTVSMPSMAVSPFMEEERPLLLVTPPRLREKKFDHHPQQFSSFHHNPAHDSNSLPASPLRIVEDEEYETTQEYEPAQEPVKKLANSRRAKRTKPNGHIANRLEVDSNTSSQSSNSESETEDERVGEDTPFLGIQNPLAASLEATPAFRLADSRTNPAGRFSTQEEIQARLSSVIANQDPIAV
Torsin-1A-interacting protein 2 (Homo sapiens), sequence (Q8NFQ8 whole entry, looked up): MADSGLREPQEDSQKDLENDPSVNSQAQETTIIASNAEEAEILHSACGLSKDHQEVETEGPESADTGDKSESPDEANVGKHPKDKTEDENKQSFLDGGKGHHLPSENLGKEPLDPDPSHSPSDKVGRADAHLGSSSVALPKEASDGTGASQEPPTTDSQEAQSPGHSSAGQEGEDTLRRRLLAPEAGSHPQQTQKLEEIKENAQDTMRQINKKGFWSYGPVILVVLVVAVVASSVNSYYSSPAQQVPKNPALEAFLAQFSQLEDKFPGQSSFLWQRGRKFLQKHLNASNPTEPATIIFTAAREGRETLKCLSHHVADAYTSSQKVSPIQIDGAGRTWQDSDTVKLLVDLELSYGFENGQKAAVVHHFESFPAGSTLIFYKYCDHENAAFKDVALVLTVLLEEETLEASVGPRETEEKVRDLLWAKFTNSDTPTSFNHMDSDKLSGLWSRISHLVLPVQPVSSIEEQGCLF

Turning to `[N-]=[N+]=NCc1ccccc1C[C@]1(C(=O)N2CCCCC2)N=C(c2ccc(OCCCO)cc2)O[C@H]1c1ccccc1N=[N+]=[N-]`, the composite z-score in [1] was found to be 0.643; in [2], 0.133; in assay [3], 0.158; in assay [4] it was 0.816; in assay [5], 1.3; in [6], 1.57. Moreover, the composite z-score in assay [7] was 1.1; in assay [9], 0.637; in [10], -0.233; in assay [11], 1.57; in assay [15], 3.09; in assay [17], 0.202. Also, the figures for the composite z-score in assay [18], in [19] and in assay [20] were -0.112, 1.07 and 0.262, respectively. In addition, the z-score was -1.99 (inactive) in assay [8]; -0.912 (inactive) in assay [12]; -0.371 (inactive) in [13]; 6.08 (inactive) in assay [14]; -0.442 (inactive) in assay [16].
For the compound `CCOC(=O)C[C@H]1[C@H](OC(=O)c2ccc(C(=O)c3ccccc3)cc2)[C@@H](NC(=O)c2ccc3ccccc3c2)c2cc(OCCCO)ccc2N1C(=O)Cc1ccc(OC)cc1`, the composite z-score in [1] is -0.242; in assay [2] it was 0.151; in assay [3], -0.146; in assay [4] it was 0.66; in [5], 0.361; in assay [6], 0.401. Moreover, the composite z-score is 0.107 in [7]; 0.441 in [9]; -0.0645 in assay [10]; 0.789 in assay [11]; 1.43 in [15]; 0.0633 in assay [17]. For the same compound, the composite z-score in assay [18] was 0.0199; in [19], 0.479; in [20] it was -0.0688. Further, the z-score in [8] is -0.314 (inactive); in assay [12], -0.0229 (inactive); in [13] it was 0.713 (inactive); in assay [14], 0.118 (inactive); in assay [16], 0.458 (inactive).
For the compound `COCC(=C=CC[C@@H](O)c1cccc(OCCO)c1)C[C@@H](O)c1ccccn1`, the composite z-score was -0.19 in assay [1]; 0.0883 in assay [2]; -0.0707 in assay [3]; 0.338 in assay [4]; -0.17 in assay [5]; 1.11 in assay [6]. Moreover, the composite z-score in assay [7] was 1.3; in [9], -0.27; in assay [10] it was 0.176; in assay [11] it was 0.523; in assay [15], 1.12; in assay [17] it was -0.193. Also, the composite z-score is 0.657 in assay [18], 0.599 in [19] and -0.137 in [20]. Also, the z-score in assay [8] was 0.93 (inactive); in assay [12], 1.09 (inactive); in [13], -0.416 (inactive); in assay [14] it was -0.648 (inactive); in [16] it was 0.257 (inactive).
Take `O=C1C[C@@](C(=O)NCCN2CCOCC2)(c2ccc([N+](=O)[O-])cc2)[C@@H](c2ccc(CO)cc2)N1CC12CC3CC(CC(C3)C1)C2`: the composite z-score in assay [1] is -0.243; in assay [2], 0.667; in [3], -0.0692; in assay [4], 0.573; in assay [5], 1.51; in [6] it was 1.58. Further, the composite z-score in [7] was determined as 1.39; in assay [9] it was 0.669; in assay [10] it was 0.155; in assay [11] it was 1.53; in assay [15], 3.31; in [17], 0.0211. Further, the values for the composite z-score in assay [18], in assay [19] and in [20] were 1.4, 1.09 and 0.0778, respectively. Moreover, the z-score is -2.76 (inactive) in assay [8]; -1.41 (inactive) in assay [12]; -17.2 (active) in assay [13]; -1.37 (inactive) in assay [14]; -2.26 (inactive) in assay [16].
`CCOC(=O)C[C@H]1[C@H](OC(=O)c2ccc(C(=O)c3ccccc3)cc2)[C@@H](NC(=O)c2ccccc2)c2cc(OCCCO)ccc2N1C(=O)c1ccc2ccccc2n1`: the composite z-score is -0.416 in assay [1]; 0.0991 in [2]; -0.0206 in assay [3]; 0.234 in assay [4]; 1.27 in assay [5]; 0.682 in assay [6]. Moreover, the composite z-score was determined as 0.417 in [7]; 0.314 in [9]; 0.107 in assay [10]; 0.81 in assay [11]; 1.54 in assay [15]; 0.418 in [17]. The composite z-score is 0.0946 in assay [18], 1.03 in assay [19] and -0.142 in assay [20]. Moreover, the z-score in [8] was -0.266 (inactive); in assay [12], -0.121 (inactive); in assay [13], -0.429 (inactive); in [14], 0.443 (inactive); in [16], 0.104 (inactive).
